# Source: PubChem BioAssay
# Activity calls are given as the source filed them. Unless noted, no rule for the calls is given here.
# Assays:
# [1] = anti-His antibody binders, primary screen, artefact control for SMM control protein annotation, biochemical, small-molecule microarray, 635 nm fluorescence (AID 1128); conditions: anti-His Alexa647 antibody binding, higher = more signal;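 also: score merges feature fluorescence with signal-to-noise for each printed compound spot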
# [2] = tested on: Human papillomavirus type 1a E7 protein (residues 1-88); assay: HPV1a E7 small-molecule binders, primary screen, biochemical, small-molecule microarray, residues 1-88, 635 nm (AID 1129); conditions: small-molecule microarray binding, fluorescence 635 nm; higher = more signal
# [3] = biological target: Focal adhesion kinase 1 (Homo sapiens) (UniProt Q05397); assay: small-molecule microarray binders of FAK, primary screen, biochemical, 635/667 nm fluorescence, BSA, DTT (AID 1130); conditions: PTK2 binding, 635 nm fluorescence, higher = more signal;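 also: composite of spot emission at 667 nm and signal to noise over triplicate slides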
# [4] = tested on: Fibrinogen (Alexa647-labelled); assay: fibrinogen binders on compound microarrays, profiling panel, artefact control for SMM control-protein annotation, biochemical, small-molecule microarray, 635/667 nm fluorescence (AID 1131); conditions: fibrinogen-A647 binding fluorescence, higher = more signal;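 also: z-score merges 667 nm fluorescence with per-spot signal-to-noise over triplicate slides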
# [5] = biological target: Follistatin (Homo sapiens) (UniProt P19883); assay: follistatin binders on small-molecule microarrays, primary screen, biochemical, small-molecule microarray, 635/667 nm fluorescence (AID 1132); conditions: FST binding, 635 nm fluorescence, higher = more signal
# [6] = biological target: Fibroblast growth factor 2 (Homo sapiens) (UniProt P09038); assay: FGF2 binders on small-molecule microarrays, primary screen, biochemical, small-molecule microarray, 635/667 nm fluorescence (AID 1133); conditions: small-molecule microarray binding, FGF2, fluorescence 635/667; higher = more signal
# [7] = mitochondrial membrane potential change in A549 cells, profiling panel, cell-based, JC-1 fluorescence, basal, 24 h, 100 nL (AID 1138); conditions: higher = more signal;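 also: A549 lung adenocarcinoma cells under basal conditions with no added stimulus; test concentration not given here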
# Lefty1 = Lefty1 binders on small-molecule microarrays, primary screen, biochemical, small-molecule microarray, 635/667 nm fluorescence (AID 1139); conditions: small-molecule microarray binding, fluorescence 635/667; higher = more signal
# [8] = tested on: wheat germ agglutinin (Triticum aestivum), Alexa647-labelled; assay: wheat germ agglutinin binders on compound microarrays, profiling panel, artefact control for SMM control-protein annotation, biochemical, small-molecule microarray, 635/667 nm fluorescence (AID 1140); conditions: WGA-A647 binding, 635 nm fluorescence, higher = more signal;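 also: score merges 667 nm feature emission with signal to noise over triplicate slides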
# [9] = biological target: Luciferin 4-monooxygenase (Photinus pyralis) (UniProt P08659); assay: firefly luciferase enzyme inhibitors, primary screen, biochemical, luminescence, purified enzyme, 2006 set (AID 1141); conditions: SteadyGlo luminescence, 30 min, higher = more signal, called active from +8 up or from −8 down;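 also: cell-free assay with purified firefly luciferase at 100 ng per well in PBS; test concentration not given here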
# [10] = tested on: Wnt5a (protein binding on small-molecule microarray); assay: Wnt5a binders on small-molecule microarray, primary screen, biophysical, 635/667 nm fluorescence (AID 1142); conditions: 635 nm fluorescence, higher = more signal;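 also: fluorescence read at 667 nm with signal to noise per printed feature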
# [11] = cell viability in Huh7 cells, primary screen, cytotoxicity control for HCV replication inhibitor project, CellTiter-Glo luminescence, basal, 48 h (AID 1143); conditions: Huh7 HCV replicon, higher = more signal, called active from +8 up or from −8 down;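 also: Huh7 hepatoma cells carrying a hepatitis C replication reporter with no stimulus; test concentration not given here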
# [12] = P. aeruginosa biofilm formation inhibitors, primary screen, PAO1 strain, BacTiter-Glo luminescence, LB-PBS (AID 1144); conditions: 12 h, higher = more signal
# [13] = CREB reporter modulators without forskolin, primary screen, cell-based, PC12, CRE-LacZ reporter, unstimulated (AID 1145); conditions: no forskolin, luminescence, 4.5 h, higher = more signal, called active from +8 up or from −8 down
# [14] = CREB reporter modulators under forskolin, primary screen, cell-based, PC12, CRE-LacZ reporter, forskolin-stimulated (AID 1146); conditions: luminescence, 4.5 h, higher = more signal, called active from +8 up or from −8 down;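 also: PC12 cells with 6xCRE LacZ reporter stimulated by forskolin 10 µM; beta-galactosidase reporter signal reflecting CREB driven transcription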
# [15] = biological target: Streptavidin (Streptomyces avidinii) (UniProt P22629); assay: streptavidin binders on small-molecule microarray, primary screen, artefact control for SMM compound annotation, biophysical, 635/667 nm fluorescence (AID 1147); conditions: streptavidin binding, higher = more signal;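 also: signal reflects streptavidin binding to arrayed compounds as a control protein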
# [16] = small-molecule binders of probe aInhba, primary screen, biochemical, small-molecule microarray, 635/667 nm fluorescence (AID 1148); conditions: higher = more signal;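 also: score merges 667nm spot fluorescence with signal-to-noise for antibody binding to printed compounds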
# Torsin-1A (Homo sapiens) [17] = biological target: Torsin-1A (Homo sapiens) (UniProt O14656); assay: torsin A binders from cell lysate, primary screen, small-molecule microarray, wild-type, 635/667 nm (AID 1149); conditions: COS7 hTOR1A-WT lysate, 635 nm fluorescence, higher = more signal
# Torsin-1A (Homo sapiens) [18] = biological target: Torsin-1A (Homo sapiens) (UniProt O14656); assay: small-molecule binders of mutant TOR1A in lysate, primary screen, cell lysate, small-molecule microarray, COS7 lysate, 635/667 nm fluorescence (AID 1150); conditions: COS7 hTOR1A mutant lysate, 635 nm fluorescence, higher = more signal;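 also: score pools 667 nm emission and signal to noise measuring lysate protein binding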
# [19] = tested on: Sonic hedgehog protein (Shh); assay: small-molecule binders of Shh protein, primary screen, biochemical, small-molecule microarray, 635/667 nm fluorescence (AID 1151); conditions: small-molecule microarray binding, 635 nm fluorescence; higher = more signal;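 also: Shh protein binding to compounds spotted on small-molecule microarray slides; score combines spot fluorescence intensity with signal-to-noise across triplicate slides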
# Sequence of Streptavidin (Streptomyces avidinii) (P22629 whole entry, looked up): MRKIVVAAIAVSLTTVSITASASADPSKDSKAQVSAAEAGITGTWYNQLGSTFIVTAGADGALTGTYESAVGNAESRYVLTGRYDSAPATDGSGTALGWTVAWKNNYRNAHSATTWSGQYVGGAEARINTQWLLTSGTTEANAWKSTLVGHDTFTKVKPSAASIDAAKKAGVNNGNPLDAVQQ
# Sequence of Focal adhesion kinase 1 (Homo sapiens) (Q05397 whole entry, looked up): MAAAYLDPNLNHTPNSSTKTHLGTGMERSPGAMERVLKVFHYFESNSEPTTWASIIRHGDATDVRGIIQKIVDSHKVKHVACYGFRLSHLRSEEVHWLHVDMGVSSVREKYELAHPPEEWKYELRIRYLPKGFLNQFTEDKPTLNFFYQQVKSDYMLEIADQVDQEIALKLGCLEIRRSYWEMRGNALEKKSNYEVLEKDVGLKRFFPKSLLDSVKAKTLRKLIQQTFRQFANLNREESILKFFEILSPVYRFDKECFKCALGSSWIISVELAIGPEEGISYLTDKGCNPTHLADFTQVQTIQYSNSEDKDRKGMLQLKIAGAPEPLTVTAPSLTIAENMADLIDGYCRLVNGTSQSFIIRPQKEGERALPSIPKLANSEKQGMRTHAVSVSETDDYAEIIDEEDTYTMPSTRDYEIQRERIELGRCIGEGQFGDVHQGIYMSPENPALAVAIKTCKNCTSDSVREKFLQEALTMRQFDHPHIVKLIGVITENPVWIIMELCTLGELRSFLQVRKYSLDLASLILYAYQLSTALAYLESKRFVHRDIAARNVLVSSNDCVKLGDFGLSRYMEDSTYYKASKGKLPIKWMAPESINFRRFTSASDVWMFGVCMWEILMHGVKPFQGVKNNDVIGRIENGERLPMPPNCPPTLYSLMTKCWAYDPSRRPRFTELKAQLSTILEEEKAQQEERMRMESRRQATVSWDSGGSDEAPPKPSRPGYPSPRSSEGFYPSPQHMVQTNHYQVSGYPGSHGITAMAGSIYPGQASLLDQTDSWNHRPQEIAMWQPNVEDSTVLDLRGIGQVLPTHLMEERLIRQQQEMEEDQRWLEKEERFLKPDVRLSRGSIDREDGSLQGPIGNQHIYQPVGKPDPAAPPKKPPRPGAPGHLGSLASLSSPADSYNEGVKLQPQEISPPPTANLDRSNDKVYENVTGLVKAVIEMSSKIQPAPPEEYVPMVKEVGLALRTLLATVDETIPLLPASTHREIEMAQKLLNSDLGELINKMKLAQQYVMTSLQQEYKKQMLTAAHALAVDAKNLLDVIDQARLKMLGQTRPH
# Sequence of Luciferin 4-monooxygenase (Photinus pyralis) (P08659 whole entry, looked up): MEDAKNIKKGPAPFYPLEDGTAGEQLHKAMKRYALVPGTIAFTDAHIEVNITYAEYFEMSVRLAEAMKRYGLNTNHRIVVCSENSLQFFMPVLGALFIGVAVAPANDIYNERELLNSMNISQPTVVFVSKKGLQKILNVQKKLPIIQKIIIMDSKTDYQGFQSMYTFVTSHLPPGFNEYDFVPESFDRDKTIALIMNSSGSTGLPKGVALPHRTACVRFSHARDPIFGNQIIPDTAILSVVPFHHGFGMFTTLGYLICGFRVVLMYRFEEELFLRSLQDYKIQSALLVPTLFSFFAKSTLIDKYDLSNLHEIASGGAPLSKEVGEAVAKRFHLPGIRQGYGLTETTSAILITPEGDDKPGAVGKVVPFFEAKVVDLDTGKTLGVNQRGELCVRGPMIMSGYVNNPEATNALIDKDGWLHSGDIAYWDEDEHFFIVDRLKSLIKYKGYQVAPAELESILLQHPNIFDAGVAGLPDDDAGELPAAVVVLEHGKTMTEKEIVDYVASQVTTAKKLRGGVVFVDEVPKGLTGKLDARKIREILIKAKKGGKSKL
# Sequence of Torsin-1A (Homo sapiens) (O14656 whole entry, looked up): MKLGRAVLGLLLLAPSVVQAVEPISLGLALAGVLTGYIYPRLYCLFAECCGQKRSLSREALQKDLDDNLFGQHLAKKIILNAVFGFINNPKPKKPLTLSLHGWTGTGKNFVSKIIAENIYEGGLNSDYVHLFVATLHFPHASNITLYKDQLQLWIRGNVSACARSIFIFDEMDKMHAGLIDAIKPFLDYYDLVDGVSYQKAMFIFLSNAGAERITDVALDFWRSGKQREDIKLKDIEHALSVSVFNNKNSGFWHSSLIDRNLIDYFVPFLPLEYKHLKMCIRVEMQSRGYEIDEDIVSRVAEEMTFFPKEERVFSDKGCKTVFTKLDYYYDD
# Sequence of Fibroblast growth factor 2 (Homo sapiens) (P09038 whole entry, looked up): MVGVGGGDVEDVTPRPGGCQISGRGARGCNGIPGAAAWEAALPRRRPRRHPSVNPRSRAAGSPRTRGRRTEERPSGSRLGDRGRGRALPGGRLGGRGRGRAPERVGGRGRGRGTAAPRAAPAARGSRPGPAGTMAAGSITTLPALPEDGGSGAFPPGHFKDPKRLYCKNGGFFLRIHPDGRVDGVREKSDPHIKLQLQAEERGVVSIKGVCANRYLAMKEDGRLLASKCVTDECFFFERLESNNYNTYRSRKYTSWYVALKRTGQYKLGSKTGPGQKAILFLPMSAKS
# Sequence of Follistatin (Homo sapiens) (P19883 whole entry, looked up): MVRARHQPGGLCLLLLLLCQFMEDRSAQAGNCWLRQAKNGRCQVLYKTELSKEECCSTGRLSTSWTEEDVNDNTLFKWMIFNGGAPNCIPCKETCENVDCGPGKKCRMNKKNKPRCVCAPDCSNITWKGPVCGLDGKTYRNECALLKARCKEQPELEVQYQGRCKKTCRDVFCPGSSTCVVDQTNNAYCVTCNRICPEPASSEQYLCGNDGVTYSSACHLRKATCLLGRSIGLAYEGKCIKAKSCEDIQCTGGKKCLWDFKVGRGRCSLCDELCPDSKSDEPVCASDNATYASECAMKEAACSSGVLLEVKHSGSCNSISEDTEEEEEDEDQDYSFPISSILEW
Compound,composite z-score [1],composite z-score [2],composite z-score [3],composite z-score [4],composite z-score [5],composite z-score [6],z-score [7],composite z-score (Lefty1),composite z-score [8],z-score [9],composite z-score [10],z-score [11],z-score [12],z-score [13],z-score [14],composite z-score [15],composite z-score [16],composite z-score (Torsin-1A (Homo sapiens) [17]),composite z-score (Torsin-1A (Homo sapiens) [18]),composite z-score [19]
C=CCC(OC(C)=O)[C@@H]1[C@@H](N(Cc2cc3ccccc3o2)C(=O)c2ccc(C)cc2)c2cc(OCCCO)ccc2N1C(=O)Cc1ccc(OC)cc1 (stereo not given in full),0.0464,-0.454,0.0903,0.0839,0.924,0.158,1.33,-0.0083,0.273,-1.37 (inactive),0.525,-0.102 (inactive),-0.491 (inactive),0.558 (inactive),-0.409 (inactive),1.57,-0.0044,-0.28,0.0194,0.809
C=CCN1C(=O)[C@@]2(CCS(=O)(=O)c3ccccc3)N=C(c3ccc(OCCCO)cc3)O[C@H]2c2ccccc21,1.34,1.25,0.763,0.884,1.45,1.78,0.821,0.952,0.37,-1.48 (inactive),0.889,-2.49 (inactive),0.369 (inactive),-0.0808 (inactive),-1.28 (inactive),0.636,0.198,1.16,0.426,2.07
CC(C)OC(=O)C=C1C[C@@H](c2ccc(C(F)(F)F)cc2)O[C@@H](c2ccc(C(F)(F)F)cc2)O1,0.751,1.25,1.04,0.907,-0.0691,-0.46,-0.0127,-0.0747,1.21,-0.478 (inactive),-0.1,-3.23 (inactive),-1.17 (inactive),-0.723 (inactive),-0.163 (inactive),-0.208,-0.157,0.827,0.483,-0.831
C=CCOC(=O)[C@H]1[C@@H]2C(=O)O[C@@H](c3ccccc3)[C@@H](c3ccccc3)N2[C@@H](c2ccc(OCCOC(=O)[C@@H]3C[C@@H]4C(=O)N[C@@H](CCCCN(C)C)C(=O)N4[C@@H]3c3ccc(O)cc3)cc2)[C@]12C(=O)Nc1ccccc12,1.57,1.14,0.0515,0.503,1.38,1.48,-1.49,1.54,0.382,-3.27 (inactive),0.261,-0.0273 (inactive),0.283 (inactive),0.411 (inactive),0.739 (inactive),-0.245,-0.0468,0.756,0.73,1.96
O=C1N(Cc2ccccc2)c2ccccc2[C@@H]2OC(c3ccc(OCCCO)cc3)=N[C@]12Cc1ccccc1,0.205,1.24,0.623,0.787,1.12,1.12,-1.31,0.183,0.849,-3.86 (inactive),-0.0069,-4.55 (inactive),-0.236 (inactive),1.37 (inactive),-1.64 (inactive),0.89,-0.0332,0.378,0.534,0.809
NC(N)=NCCCn1cc(CNC(=O)[C@@H](N)Cc2ccccc2)nn1,0.499,-0.505,-0.242,-0.845,1.42,0.943,-0.55,1.05,0.465,0.36 (inactive),-0.0448,-0.109 (inactive),1.6 (inactive),-0.491 (inactive),0.35 (inactive),-0.298,0.017,0.485,0.142,1.08
Cc1cc(C)c(C(O)C2C=CC3C(=O)N(c4ccccc4)C(=O)C3N2Nc2ccc(C(C)C)cc2)c(C)c1 (stereo not given),1.11,1.26,1.22,1.02,0.811,0.375,0.178,-0.138,1.39,-0.197 (inactive),0.704,0.366 (inactive),-0.342 (inactive),0.629 (inactive),1.07 (inactive),1.71,0.375,0.385,0.333,-0.297
C=C(COC)/C(=C/C[C@H](OC(=O)c1ccncc1)c1ccccc1OCCO)c1cnc2ccccc2c1,0.717,1.23,0.241,1.01,1.4,1.35,0.662,1.5,1.04,-0.212 (inactive),0.488,-0.854 (inactive),-1.13 (inactive),3.24 (inactive),1.42 (inactive),0.294,0.156,1.57,1.42,2.22
CN(C)CCCNC(=O)[C@@]1(c2ccc([N+](=O)[O-])cc2)CC(=O)N(CC23CC4CC(CC(C4)C2)C3)[C@@H]1c1ccc(CO)cc1I,1.46,1.21,-0.0381,0.846,1.35,1.34,-2.32,1.5,0.674,-1.46 (inactive),0.607,-5.93 (inactive),-0.263 (inactive),0.468 (inactive),0.372 (inactive),0.164,0.206,0.835,0.996,1.96
